The text below walks through data of PubChem BioAssay AID1578 (Sanford-Burnham Center for Chemical Genomics, 2009).

Among all 290,000 compounds or so, about 3,000 (1%) were called active. Cut-off read from the data, not from the text of the source: active = inhibition mostly above about 36% (no sharp cut-off); inactive = mostly below about 34%. This excerpt belongs to a sample that is enriched for actives.

This experiment is described as follows: NOD1 signaling inhibitors, primary screen, cell-based, luminescence, uHTS (AID 1578).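 Note: HEK-293T reporter cells stimulated with the NOD1 agonist gamma-tri-DAP.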 To be noted: NOD1-driven NF-kB luciferase reporter cells, at 4 µM, stronger effect = higher value. For orientation: In a reporter assay the amount or activity of a reporter protein is the signal.
In general, inhibition refers to the drop in the measured response relative to a control, in per cent. Consider `COc1cccc(NC(=S)N2c3ccccc3CC2C)c1` (configuration not stated), for which the inhibition is -26.6% (inactive).
For `CCC(C)Sc1nc(O)c(Cc2ccccc2)c(=O)[nH]1` (configuration not stated), the inhibition was 6.4% (inactive).
For `O=Cc1[nH]c2ccccc2c1N(C(=O)CCl)c1ccc([N+](=O)[O-])cc1` the value was 19.2% (inactive); for `N#Cc1c(-c2ccccc2)cc(-c2ccccc2)nc1SCCC(=O)O`, 3.1% (inactive); for `COc1cccc(-n2c(Cn3nc(C(F)(F)F)cc3C)n[nH]c2=S)c1`, 2.3% (inactive).
On to `COc1cccc(CC(=O)N2CCC(CCC(=O)Nc3cccc(OC)c3)CC2)c1`, for which the inhibition was -3.8% (inactive).
For `O=C1C(Cl)=C(Nc2ccc3cn[nH]c3c2)C(=O)c2ccccc21` the value was 61.1% (active).
For `CC(=O)Nc1ccc(NC(=O)c2nc(S(=O)(=O)Cc3cccc(C)c3)ncc2Cl)cc1` the value was 8.3% (inactive); for `O=C(COC(=O)c1cccc(O)c1)NCc1ccc2c(c1)OCO2`, -14.3% (inactive).
With `O=C(CCn1nnc2ccccc21)N1CCN(c2ccccc2)CC1` the figure was 7.2% (inactive); with `O=C(CCl)NCc1cc(-c2ccc(Cl)cc2)no1`, 87.7% (active).
With `N#C/C(=C\c1ccc2c(c1)OCCO2)C(=O)Nc1ccc(C(=O)O)cc1`, the inhibition is 1.3% (inactive).
With `COc1ccc(C(=O)C(CN2CCCC2)c2ccccc2)cc1` (configuration not stated) the figure was 78.7% (active).
With `CC(C)Cn1c(=O)c(C(=O)Nc2ccccc2S(N)(=O)=O)c(O)c2ccccc21` the figure was -2.7% (inactive); with `COCCCn1c(SCCc2ccccc2)nc2cc(OC)c(OC)cc2c1=N`, 49.8% (active).
On to `Cc1cc(C)nc(-n2nc(C)c(Br)c2Nc2ccc(Br)cc2)n1`, for which the inhibition is -10.9% (inactive).
As to `Nc1nc(=S)[nH]c2c1C1(CCCCC1)Cc1ccccc1-2`, the inhibition is -16.2% (inactive).
With `CCOc1ccc(NC(=O)CCSc2nnc(C)s2)cc1` the figure was 7.9% (inactive); with `Nc1c(Cl)ncnc1N/N=C/c1ccc(O)cc1`, -9% (inactive).
For `O=C1Cc2ccccc2C(=O)N1c1ccc(F)cc1Cl` the value was -16.4% (inactive).
Regarding `COc1ccc(C(=O)/C=C/Nc2ccc(S(=O)(=O)Nc3nc(C)cc(C)n3)cc2)cc1OC`, the inhibition is -18.8% (inactive).
As to `Cc1cccc(N(CC(=O)NC2CCCCC2)C(=O)CCCC(=O)Nc2ccccn2)c1`, the inhibition is -26.2% (inactive).
With `Cc1cc(C(=O)CSc2nnc(-c3ccccc3F)o2)c(C)n1Cc1cccs1` the figure was 58.1% (active).
With `COc1ccc(-c2nnn(CC(=O)c3c[nH]c4ccccc34)n2)cc1OC` the figure was -7.9% (inactive); with `CC(C)N(C(=O)COC(=O)c1ccccc1C(=O)c1ccc(Cl)c([N+](=O)[O-])c1)C(C)C`, -13.9% (inactive).
Take `CC1c2[nH]c3ccccc3c2C[C@H]2C(=O)N(CCO)CC(=O)N12` (some centres not stated): the inhibition is -2.7% (inactive).
With `Cc1ccc2nc(NC(=O)c3ccccc3F)sc2c1`, the inhibition is -69.7% (inactive).
